Bioassay records (PubChem BioAssay)
Most compounds without a hit are left out; they make up all but 3.1% or so of the library.
Bead autofluor – flagged as autofluorescent in microsphere protease counterscreen | AID 624483 | fluorescence intensity (test concentration not listed) | compound autofluorescence counterscreen, microsphere flow cytometry; active compounds read high | 360,000 compounds, 3.1% hits; in the data active = fluorescence intensity above about 16000; inconclusive = no clear call, values can overlap the other calls
BoNT F protease – inhibitors of Botulinum neurotoxin F light chain protease. Multiplex microsphere protease cleavage assay, flow cytometry. inhibition, % at 10 µM. 360,000 compounds, 0.22% hits; in the data active = inhibition above about 35%, passing the limit was not always enough; inconclusive = no clear call, values can overlap the other calls
PriA SSB inh – inhibitors of Klebsiella pneumoniae PriA binding to SSB C-terminal tail | AlphaScreen SSBct-PriA binding, biotinylated peptide | inhibition, % at 33 µM | 430,000 compounds, 0.6% hits; in the data active = inhibition mostly above about 37%, no sharp cut-off; inactive = mostly below about 20%
BoNT-A LC inh2 – blocks Botulinum neurotoxin A light chain protease; inhibition, % at 10 µM; multiplex microsphere protease substrate cleavage, flow cytometry; 360,000 compounds, 0.17% hits
Anthrax LF prot – anthrax lethal factor protease inhibition. AID 588501. inhibition, % at 10 µM. P15917. 360,000 compounds, 0.12% hits. multiplex microsphere protease cleavage assay, LF
Target sequence (P15917 whole entry, looked up): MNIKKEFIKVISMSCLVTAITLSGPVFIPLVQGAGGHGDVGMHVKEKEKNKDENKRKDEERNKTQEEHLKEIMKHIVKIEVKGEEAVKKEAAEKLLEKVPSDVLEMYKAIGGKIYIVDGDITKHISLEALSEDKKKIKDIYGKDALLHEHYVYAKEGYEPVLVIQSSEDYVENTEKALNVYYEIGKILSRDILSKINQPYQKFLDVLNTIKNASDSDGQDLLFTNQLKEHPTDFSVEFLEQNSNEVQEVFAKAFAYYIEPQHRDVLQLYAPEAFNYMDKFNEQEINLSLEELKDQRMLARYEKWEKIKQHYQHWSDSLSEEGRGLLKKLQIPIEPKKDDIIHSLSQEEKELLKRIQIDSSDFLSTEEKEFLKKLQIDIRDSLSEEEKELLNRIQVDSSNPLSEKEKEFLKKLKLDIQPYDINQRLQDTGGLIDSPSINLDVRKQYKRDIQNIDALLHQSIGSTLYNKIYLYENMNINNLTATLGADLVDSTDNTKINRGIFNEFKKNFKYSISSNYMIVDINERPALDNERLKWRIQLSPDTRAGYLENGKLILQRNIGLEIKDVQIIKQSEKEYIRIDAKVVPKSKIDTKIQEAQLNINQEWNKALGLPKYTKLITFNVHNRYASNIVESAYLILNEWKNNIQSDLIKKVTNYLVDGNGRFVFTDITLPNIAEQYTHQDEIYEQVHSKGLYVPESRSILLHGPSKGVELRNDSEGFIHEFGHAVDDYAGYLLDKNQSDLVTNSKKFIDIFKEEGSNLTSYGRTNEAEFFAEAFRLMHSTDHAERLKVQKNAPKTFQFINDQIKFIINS
A number is an active result; 0 = inactive; ? = inconclusive; - = not tested or not shown; ! = not confirmed by another sample. Rule as the data show it, unless noted: active = inhibition above about 30%; inconclusive = no clear call, values can overlap the other calls; inactive = below that.

SMILES	Bead autofluor	BoNT F protease	PriA SSB inh	BoNT-A LC inh2	Anthrax LF prot
Cc1ccc(S(=O)(=O)N2CCCC(C(=O)NCCC3=CCCCC3)C2)cc1 (stereo not drawn)	21132	0	0	0	0
O=C(C=Cc1ccccc1Cl)c1ccccc1	0	0	0	0	0
O=C(c1cncc(Br)c1)N1CCC(S(=O)(=O)c2ccccc2)CC1	-	-	0	-	-
O=c1[nH]nc(-c2cccs2)c2sc(N3CCOCC3)nc12	-	-	0	-	-
CCC(=O)Nc1nnc(S(=O)(=O)N2CCCCCC2)s1	0	0	100	0	0
CCc1nc(SCC(=O)c2ccc3c(c2)OCCO3)c2ccccc2n1	22675	0	0	0	0
O=C(/C=C/c1cccc2ccccc12)NC(=S)Nc1ccccn1	-	-	0	-	-
Cc1ccc(OCC(=O)NN=C2c3ccccc3-c3ccccc32)cc1	23454	0	0	0	0
Cc1nn(Cc2ccc(Cl)cc2)c(C)c1NC(=O)c1cc(-c2ccco2)on1	0	0	0	0	0
O=C1CC(c2cccs2)c2cc3c(cc2N1)OCO3 (stereo not drawn)	23380	0	0	0	0
COC(=O)c1cc(C(=O)NCC2CCCCC2)cc([N+](=O)[O-])c1	0	0	0	0	0
COC(C)(CNC(=O)C(=O)NC(C)c1ccccc1)c1cccc(Cl)c1 (stereo not drawn)	-	-	0	-	-
COc1cc(Cn2nc(-c3cccs3)c3sc(N4CCCCC4)nc3c2=O)cc(OC)c1	-	-	0	-	-
Cc1cc(O)c(C2=Nc3ccccc3N[C@H](c3cn(C)nc3C)C2)c(=O)o1	-	-	0	-	-
O=C(CSc1ncn(-c2ccccc2)n1)Nc1ccc2c(c1)OCO2	0	0	0	0	0
COCCN1Cc2cccc(C(=O)Nc3cccc(OC)c3)c2C1=O	0	0	0	0	0
CC(C)CS(=O)(=O)C1CCN(C(=O)CSC2CCCC2)CC1	-	-	0	-	-
CC(C)(C)c1cc(NC(=O)C2CCCN(c3ccc(-n4cncn4)nn3)C2)on1 (stereo not drawn)	-	-	0	-	-
Cc1cc(C)n2c(SCC#N)nnc2n1	0	0	0	0	0
O=C1C(Br)=Cc2cccc3cccc1c23	0	0	0	59	30
COc1ccc(OC)c2c1C(=O)c1ccccc1C2=O	-	-	0	-	-
CN1CCN(c2oc(-c3ccccc3)nc2S(=O)(=O)c2ccc(Br)cc2)CC1	0	0	39.1	0	0
Cn1cnnc1SCC(=O)c1c[nH]c2ccccc12	25248	0	0	0	0
COc1ccc(S(=O)(=O)NCCSCc2ccccc2C)cc1Br	16146	0	0	0	0
CCOC(=O)CSc1nnc(CNC(=O)c2ccc(S(=O)(=O)N3CCCC3)cc2)n1C	22679	0	0	0	0
SMILES	Bead autofluor	BoNT F protease	PriA SSB inh	BoNT-A LC inh2	Anthrax LF prot
CSc1ccccc1NC(=O)C1CCCO1 (stereo not drawn)	22505	0	0	0	0
Fc1cccc(Cl)c1CN1CC(c2nc(Cc3ccccc3)no2)C1	-	-	0	-	-
O=C(Cn1cnc2c(cnn2-c2ccc(F)cc2)c1=O)Nc1ccccc1C(F)(F)F	-	-	0	-	-
Cc1cccc(N(CC(=O)N2CCN(c3ccc(F)cc3)CC2)S(C)(=O)=O)c1C	0	0	0	0	0
CC(N=Cc1cccc(O)c1O)c1ccccc1 (stereo not drawn)	22938	0	0	0	0
Cc1cccn2c(=O)c(/C=N/O)c(N3CCCC3)nc12	16881	0	-	?	0
O=C(CSc1nnc2c(n1)[nH]c1ccccc12)Nc1ccc2c(c1)OCO2	21923	0	0	?	0
CCc1ccc(C(=O)N2CCCC2)s1	16597	0	0	?	0
CC1(C)C(=O)OC(C(=O)c2ccccc2)C(C)(C)C1=O (stereo not drawn)	21463	0	0	0	0
C1C2CC3CC1CC(C2)C3=NN=C1C2CC3CC(C2)CC1C3	-	-	0	-	-
O=C(c1ccc(Br)s1)N1CCN(C/C=C/c2ccccc2)CC1	22315	0	0	0	0
O=c1[nH][nH]c2nc(C(F)(F)F)cc(C(F)(F)F)c12	22696	0	0	?	0
Cc1ccc(-n2c(C)cc(/C=N/NC(=O)c3ccncc3)c2C)c(C)c1	22871	0	-	0	0
COc1ccccc1CNCC(O)(c1ccc(Cl)cc1)c1ccc(Cl)cc1	23819	0	0	?	0
COCCCNC(=S)NNC(=O)c1ccccc1Br	0	0	0	0	0
Fc1ccc(Nc2ccnc3ccc(F)cc23)cc1	-	-	0	-	-
CN(C)/C=N/c1c(C(=O)NCc2ccccc2)nnn1Cc1ccccc1	18876	0	-	0	0
CC(=O)Nc1ccc(S(=O)(=O)N(c2cccnc2)S(=O)(=O)c2ccc(NC(C)=O)cc2)cc1	23675	0	0	0	0
CCC(C)NC(=O)c1ccc(CS(=O)(=O)Cc2ccc(Cl)cc2)o1 (stereo not drawn)	23433	0	0	0	0
CC1(C)Cc2nc3sc4c(=O)n(CC(=O)NCc5ccccc5)cnc4c3cc2CO1	16709	0	0	0	0
COc1ccc(NC(=O)N2CCC3(CC2)OCCO3)cc1	0	0	0	0	0
COc1ccc(N2CCN(C(=O)CSc3nnc4c(C)cc5ccc(C)c(C)c5n34)CC2)cc1	21530	0	0	0	0
O=C(CCS(=O)(=O)c1ccccc1)NC1CCN(c2nccs2)C1 (stereo not drawn)	-	-	0	-	-
Cc1ccccc1NC(=S)NN=C1CC(C)(C)Oc2ccc(O)cc21	-	-	47	-	-
O=C(CCC(=O)N1CCN(S(=O)(=O)c2ccccc2)CC1)c1cccs1	20748	0	0	?	0
Cc1nc2ccccn2c1C(=O)NCC(O)(c1ccco1)C1CC1 (stereo not drawn)	-	-	0	-	-
